In PubChem BioAssay (NCATS):
Records with an inconclusive call do not appear. Where a call stands in place of a potency, no number is given. The source made the active and inactive calls. Unless noted, the call rests on the fitted dose curve; in most records, active means well fitted curve in the direction sought with a large enough effect; inconclusive means small, poorly fitted or top-dose-only effect, or another doubt; inactive means no such curve, though single readings can be large; an effect the other way counts as inactive or inconclusive.

Experiments:
[1] = target: DNA repair nuclease/redox regulator APEX1 (Homo sapiens) (UniProt P27695); experiment: qHTS Validation Assay for Inhibitors of the Human Apurinic/apyrimidinic Endonuclease 1 (APE1) (AID 1705;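 further: TAMRA fluorescence gain over two minutes as APE1 cuts a quenched THF abasic duplex; series mostly up to about 57 µM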)
Sequence of DNA repair nuclease/redox regulator APEX1 (Homo sapiens) (P27695 whole entry, looked up): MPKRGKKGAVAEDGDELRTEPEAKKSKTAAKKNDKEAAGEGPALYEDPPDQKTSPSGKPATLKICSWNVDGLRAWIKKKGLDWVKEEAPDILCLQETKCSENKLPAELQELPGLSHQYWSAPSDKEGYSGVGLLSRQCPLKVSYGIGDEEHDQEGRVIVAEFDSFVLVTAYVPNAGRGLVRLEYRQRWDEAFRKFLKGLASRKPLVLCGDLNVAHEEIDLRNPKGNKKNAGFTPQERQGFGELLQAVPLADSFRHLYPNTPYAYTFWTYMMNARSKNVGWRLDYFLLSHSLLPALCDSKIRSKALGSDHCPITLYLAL
Method in brief: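 Substrate: 50 nM final fluorophore/quencher THF-abasic duplex. Enzyme preincubated with compounds 15 min, RT. Progress derived from fluorescence difference, third minus first kinetic read.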

[2] = Counterscreen for APE1 Inhibitors: Fluorescent Dye Displacement Validation Assay (AID 1707)
Method in brief: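 Thiazole Orange (250 nM) bound to 50 nM TAMRA-labelled dsDNA with tetrahydrofuran abasic site; displacement by DNA-binding compounds lowers fluorescence. Buffer 50 mM Tris-HCl pH 7.5, 50 mM NaCl, 2 mM MgCl2, 0.01% Tween-20; endpoint read at 480/540 nm.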

[3] = target: Endonuclease 4 (Escherichia coli (strain K12)) (UniProt P0A6C1); experiment: Counterscreen for APE1 Inhibitors: qHTS Validation Assay for Inhibitors of Endonuclease IV (AID 1708)
Method in brief: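 Enzymatic AP-site incision assay using a double-stranded THF substrate labelled with TAMRA and BHQ-2; released fluorescence signals activity. Enzyme 2 nM, substrate 50 nM, 15 min compound preincubation.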

[4] = qHTS for differential inhibitors of proliferation of Plasmodium falciparum line 7G8 (AID 1815);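 further: parasite growth measured after three days of incubation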
[5] = qHTS for differential inhibitors of proliferation of Plasmodium falciparum line 3D7 (AID 1876);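 further: parasite growth measured after three days of culture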
[6] = qHTS for differential inhibitors of proliferation of Plasmodium falciparum line Dd2 (AID 1882); conditions: Potency: Plasmodium falciparum Dd2 proliferation inhibition;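 further: series mostly up to about 29 µM; compound exposure of 72 h on infected erythrocytes; nearly all actives have a fitted effect of over 65% in size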
Method in brief: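 SYBR Green I DNA fluorescence read-out, ex 485/em 535 nm. Signals were normalized to 0.29 uM artemisinin and DMSO wells, then corrected using vehicle-only plates flanking each stack. Parasite growth ran 72 h in erythrocytes before lysis.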

[7] = target: Ferritin light chain (Equus caballus) (UniProt P02791); experiment: qHTS Validation Assay for Identification of Novel General Anesthetics (AID 2323); further: series mostly up to about 77 µM
Sequence of Ferritin light chain (Equus caballus) (P02791 2-175 limits assumed): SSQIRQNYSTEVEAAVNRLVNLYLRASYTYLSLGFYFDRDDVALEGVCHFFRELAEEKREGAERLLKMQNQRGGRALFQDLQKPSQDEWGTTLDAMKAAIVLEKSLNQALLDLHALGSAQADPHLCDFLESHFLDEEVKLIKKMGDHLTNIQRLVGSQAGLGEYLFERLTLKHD
Method in brief: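 Normalized fluorescence response, scaled between free 1-AMA and 1-AMA/apoferritin complex, fitted to a four-parameter Hill equation for concentration-effect values. Binding mix: 10 uM horse-spleen apoferritin, 50% saturated 1-AMA in PBS; read 380/535 nm after 10 min.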

[8] = target: RecQ-like DNA helicase BLM (Homo sapiens) (UniProt P54132); experiment: qHTS Validation Assay for Inhibitors of Bloom's syndrome helicase (BLM) (AID 2364)
Method in brief: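 Forked 20-bp duplex substrate (200 nM, TAMRA/BHQ-2) plus 2 mM ATP added after 15 min compound preincubation with 50 nM enzyme, pH 8.0, poly(dI-dC) 2.5 ug/ml. Strand separation followed by fluorescence (525/598 nm) over 2 h, normalized to enzyme-free and DMSO controls.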

[9] = Validation screen for inhibitors of Lassa infection (AID 463096; calls by dose curve)
[10] = Quantitative high throughput screen for delayed death inhibitors of the malarial parasite plastid, 96 hour incubation (AID 488745); further: series mostly up to about 29 µM; nearly all actives have a fitted effect of over 70% in size
Method in brief: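 P. falciparum carrying an integrated firefly luciferase reporter, grown in erythrocytes (2% hematocrit, 0.1% parasitemia final) in RPMI 1640/0.5% Albumax, was exposed to compound for 96 h (two generations) at 37 C, 5% CO2. Luminescence decrease indicated growth inhibition.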

[11] = Quantitative high throughput screen for delayed death inhibitors of the malarial parasite plastid, 48 hour incubation (AID 488752); further: nearly all actives have a fitted effect of over 65% in size
Method in brief: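 Erythrocytes infected with P. falciparum carrying an integrated firefly luciferase reporter (2% hematocrit, 0.1% parasitemia final) were exposed to compounds in RPMI 1640/0.5% Albumax for 48 h at 37 C, 5% CO2. Growth inhibition was scored as reduced luminescence.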

[12] = target: Transient receptor potential cation channel subfamily V member 1 (Homo sapiens) (UniProt Q8NER1); experiment: HTS Assay for Compounds that Act as Enhancers of the Vanilloid Receptor 1 (AID 488979)
Method in brief: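 Calcium influx kinetics via Fluo-8 (480/520 nm) in TRPV1-expressing cells, 2000/well cultured overnight at 35.5C. Compound-alone read 3 min (agonist phase), followed by EC20 capsaicin challenge for 2 min (enhancer phase).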

[13] = target: Thyrotropin-releasing hormone receptor (Homo sapiens) (UniProt P34981); experiment: qHTS for Small Molecule Agonists and Allosteric Enhancers of Human TRH Receptor: Validation Screen for Agonists (AID 493127;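 active means calcium activation more than 3 SD above the typical response in the agonist read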;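 further: intracellular calcium rise by fluo-8 fluorescence before TRH EC20 addition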); conditions: TRH receptor agonist cell assay; at 2 µM; stronger effect = higher value
Sequence of Thyrotropin-releasing hormone receptor (Homo sapiens) (P34981 whole entry, looked up): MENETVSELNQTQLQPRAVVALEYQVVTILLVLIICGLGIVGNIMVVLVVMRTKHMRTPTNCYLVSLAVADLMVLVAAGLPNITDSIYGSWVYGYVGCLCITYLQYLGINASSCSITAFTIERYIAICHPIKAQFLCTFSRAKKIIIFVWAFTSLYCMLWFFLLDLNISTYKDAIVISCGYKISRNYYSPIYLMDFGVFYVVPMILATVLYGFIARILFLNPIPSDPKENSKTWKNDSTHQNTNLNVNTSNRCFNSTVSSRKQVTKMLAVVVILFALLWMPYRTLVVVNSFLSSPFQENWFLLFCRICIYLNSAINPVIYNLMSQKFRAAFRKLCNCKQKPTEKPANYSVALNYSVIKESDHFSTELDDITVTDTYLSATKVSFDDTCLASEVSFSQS
Method in brief: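 TRHR-expressing cells were plated overnight in serum-containing medium, then loaded with fluo-8 calcium dye at room temperature for 30 min–1.5 h. After a 10 s baseline, compound was pin-transferred and calcium fluorescence (ex 480/em 530) read kinetically for agonist response.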

[14] = target: Galactokinase (Homo sapiens) (UniProt P51570); experiment: qHTS Validation Assay for Inhibitors of Human Galactokinase (GALK) (AID 493189)
Sequence of Galactokinase (Homo sapiens) (P51570 whole entry, looked up): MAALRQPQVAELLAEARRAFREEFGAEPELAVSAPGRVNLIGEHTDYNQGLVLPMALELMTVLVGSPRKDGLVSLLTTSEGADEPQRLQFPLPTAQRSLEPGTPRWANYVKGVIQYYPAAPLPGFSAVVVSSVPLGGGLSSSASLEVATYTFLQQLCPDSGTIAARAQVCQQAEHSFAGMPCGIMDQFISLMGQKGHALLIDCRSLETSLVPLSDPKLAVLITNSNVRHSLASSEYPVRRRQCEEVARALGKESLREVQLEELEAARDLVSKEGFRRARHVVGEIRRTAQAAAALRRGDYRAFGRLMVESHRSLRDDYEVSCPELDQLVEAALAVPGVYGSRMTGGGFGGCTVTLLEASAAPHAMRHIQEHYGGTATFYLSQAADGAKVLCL
Method in brief: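 Enzyme activity is inferred from ATP consumption: human GALK phosphorylates galactose (100 uM) using 35 uM ATP for 1 h at room temperature, and luciferase-based Kinase-Glo Plus reports unconsumed ATP.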

[15] = target: Glucocorticoid receptor (Homo sapiens) (UniProt P04150); experiment: qHTS assay for small molecule agonists of glucocorticoid receptor signaling (AID 588532; active means well fitted curve in the direction sought with a large enough effect in the signal ratio, with a control signal flat; the % refers to the signal ratio); conditions: HeLa MMTV-bla, beta-lactamase ratio, agonist, 18 h; stronger effect = higher value; percent of dexamethasone control, DMSO zero
Sequence of Glucocorticoid receptor (Homo sapiens) (P04150 whole entry, looked up): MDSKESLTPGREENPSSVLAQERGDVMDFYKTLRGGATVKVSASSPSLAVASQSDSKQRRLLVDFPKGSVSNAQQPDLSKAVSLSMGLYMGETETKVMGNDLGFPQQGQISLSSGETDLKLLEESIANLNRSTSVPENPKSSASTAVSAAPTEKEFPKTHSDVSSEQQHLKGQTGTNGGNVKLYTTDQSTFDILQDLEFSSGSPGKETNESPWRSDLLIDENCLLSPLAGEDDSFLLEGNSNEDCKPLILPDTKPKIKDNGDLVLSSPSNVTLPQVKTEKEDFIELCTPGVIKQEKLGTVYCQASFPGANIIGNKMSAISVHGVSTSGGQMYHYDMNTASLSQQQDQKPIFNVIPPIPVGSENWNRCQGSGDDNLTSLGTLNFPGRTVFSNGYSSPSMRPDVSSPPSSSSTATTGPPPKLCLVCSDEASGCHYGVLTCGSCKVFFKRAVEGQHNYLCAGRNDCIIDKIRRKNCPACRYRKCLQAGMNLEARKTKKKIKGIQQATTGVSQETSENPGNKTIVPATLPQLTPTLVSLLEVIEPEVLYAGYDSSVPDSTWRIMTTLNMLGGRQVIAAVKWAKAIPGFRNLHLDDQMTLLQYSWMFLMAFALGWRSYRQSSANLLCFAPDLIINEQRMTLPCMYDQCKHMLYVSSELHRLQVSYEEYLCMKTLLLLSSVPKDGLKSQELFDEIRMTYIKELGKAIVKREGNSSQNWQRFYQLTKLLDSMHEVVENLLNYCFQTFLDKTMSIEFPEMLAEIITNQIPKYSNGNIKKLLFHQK
Method in brief: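 Using MMTV-bla HeLa cells in medium with 1% stripped FBS and 25 mM HEPES, compounds were titrated and incubated overnight-length (18 h). Beta-lactamase cleavage of CCF4 was quantified by dual-emission fluorescence.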

[16] = target: Peroxisome proliferator-activated receptor delta (Homo sapiens) (UniProt Q03181); experiment: qHTS assay for small molecule agonists of peroxisome proliferator-activated receptor delta signaling (AID 588534; calls by dose curve)
Sequence of Peroxisome proliferator-activated receptor delta (Homo sapiens) (Q03181 whole entry, looked up): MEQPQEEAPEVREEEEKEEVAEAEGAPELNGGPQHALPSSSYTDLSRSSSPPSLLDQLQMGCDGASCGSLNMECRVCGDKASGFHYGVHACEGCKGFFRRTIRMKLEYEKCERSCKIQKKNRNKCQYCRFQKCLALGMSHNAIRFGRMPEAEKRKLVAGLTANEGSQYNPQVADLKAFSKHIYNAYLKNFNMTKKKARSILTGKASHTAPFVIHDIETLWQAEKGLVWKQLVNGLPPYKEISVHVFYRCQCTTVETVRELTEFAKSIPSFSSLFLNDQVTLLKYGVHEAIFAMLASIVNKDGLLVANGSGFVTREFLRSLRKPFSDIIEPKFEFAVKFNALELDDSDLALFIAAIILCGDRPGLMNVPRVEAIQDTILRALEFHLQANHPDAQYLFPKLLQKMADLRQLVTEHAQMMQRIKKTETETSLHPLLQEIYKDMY
Method in brief: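 Cell-based beta-lactamase reporter assay run in agonist mode: cells seeded and incubated 5 hrs at 37 C, compounds added and incubated 18 hrs at 37 C. CCF4 dye fluorescence read after 2 hrs at RT; EC50 and efficacy from Hill fits.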

[17] = qHTS assay for small molecule antagonists of peroxisome proliferator-activated receptor delta signaling (AID 588535; active means well fitted inhibition curve with a large enough effect in the signal ratio, with a control signal flat, not every such curve was filed as active; the % refers to the signal ratio;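 on max response: cells co-treated with a PPAR-delta agonist as stimulator during compound exposure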); conditions: HEK293T PPARd-UAS-bla, beta-lactamase FRET ratio, 18 h; 460 nm channel
Method in brief: (§1)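 Cell-based beta-lactamase assay in antagonist mode: 4000 HEK293T PPAR-delta-UAS-bla cells per well, 5 hr preincubation then 18 hr compound incubation at 37 C. IC50 obtained by Hill equation fitting.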

[18] = target: Peroxisome proliferator-activated receptor delta (Homo sapiens) (UniProt Q03181); experiment: as above
Method in brief: as §1

[19] = target: Vitamin D3 receptor (Homo sapiens) (UniProt P11473); experiment: qHTS assay for small molecule antagonists of vitamin D receptor signaling (AID 588541; calls by dose curve;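 further: receptor activated by calcitriol during compound treatment; series mostly up to about 77 µM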)
Sequence of Vitamin D3 receptor (Homo sapiens) (P11473 whole entry, looked up): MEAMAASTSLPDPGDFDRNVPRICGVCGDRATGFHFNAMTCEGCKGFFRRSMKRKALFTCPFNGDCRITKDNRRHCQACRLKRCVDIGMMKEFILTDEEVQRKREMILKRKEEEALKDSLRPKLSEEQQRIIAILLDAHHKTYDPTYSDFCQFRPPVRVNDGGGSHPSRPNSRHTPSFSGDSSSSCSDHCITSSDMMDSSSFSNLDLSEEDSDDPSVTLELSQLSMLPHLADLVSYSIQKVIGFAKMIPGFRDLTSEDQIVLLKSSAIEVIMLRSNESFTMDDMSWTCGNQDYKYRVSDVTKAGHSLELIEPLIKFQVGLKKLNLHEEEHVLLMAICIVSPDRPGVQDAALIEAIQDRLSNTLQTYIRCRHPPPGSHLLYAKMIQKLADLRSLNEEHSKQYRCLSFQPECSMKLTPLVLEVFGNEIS
Method in brief: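 Antagonist-mode beta-lactamase reporter assay: HEK293T VDR-UAS-bla cells were exposed to titrated compound alongside 1-alpha,25-dihydroxyvitamin D3 at 3 nM final for 16 h. Values were normalized to the 50 nM agonist control and DMSO basal, with IC50 and efficacy from Hill equation fits.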

[20] = target: Vitamin D3 receptor (Homo sapiens) (UniProt P11473); experiment: qHTS assay for small molecule agonists of vitamin D receptor signaling (AID 588543; calls by dose curve)
Method in brief: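 Measured: β-lactamase reporter activity (CCF4, 405 nm excitation, 460/530 nm emission) in HEK293T VDR-UAS-bla cells after 16 h compound exposure at 37 °C. Normalization against 50 nM 1α,25-dihydroxyvitamin D3 and DMSO; Hill-fit EC50.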

[21] = target: Thyroid hormone receptor beta (Homo sapiens) (UniProt P10828); experiment: qHTS assay for small molecule agonists of thyroid hormone receptor beta signaling (AID 588545; calls by dose curve)
Sequence of Thyroid hormone receptor beta (Homo sapiens) (P10828 whole entry, looked up): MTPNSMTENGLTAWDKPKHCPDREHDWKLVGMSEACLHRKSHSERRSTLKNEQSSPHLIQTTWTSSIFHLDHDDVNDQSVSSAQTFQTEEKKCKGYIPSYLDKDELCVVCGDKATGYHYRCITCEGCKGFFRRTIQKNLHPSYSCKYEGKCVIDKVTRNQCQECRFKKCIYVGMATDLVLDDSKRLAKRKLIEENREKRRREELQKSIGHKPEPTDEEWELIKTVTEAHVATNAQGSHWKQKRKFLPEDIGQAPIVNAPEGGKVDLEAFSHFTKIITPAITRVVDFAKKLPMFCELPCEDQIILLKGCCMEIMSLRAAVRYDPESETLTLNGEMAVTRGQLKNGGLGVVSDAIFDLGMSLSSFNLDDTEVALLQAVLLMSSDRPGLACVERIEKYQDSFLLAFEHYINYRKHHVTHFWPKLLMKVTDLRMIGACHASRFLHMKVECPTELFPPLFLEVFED
Method in brief: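 Compounds were tested as agonists in TR-UAS-bla-GripTite HEK 293 cells. After 18 hrs at 37 C, CCF4 substrate was added and fluorescence read after 2 hrs at room temperature.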

[22] = qHTS assay for small molecule antagonists of retinoid X receptor alpha signaling (AID 588546; active means well fitted inhibition curve with a large enough effect in the signal ratio, with a control signal flat, not every such curve was filed as active; the % refers to the signal ratio;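 further: cells stimulated with 9-cis-retinoic acid as agonist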); conditions: HEK293T RXRa-UAS-bla, beta-lactamase ratio, antagonist mode; measured here: W530 green channel, cytotoxicity proxy
Method in brief: (§2)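 Beta-lactamase reporter inhibition, read as CCF4 fluorescence ratio (ex 405, em 460/530 nm) after 2 h at RT. HEK293T UAS-bla cells, 2500/well, were stimulated with 9-cis-RA at 500 or 100 nM final alongside test compound for 18 h at 37 C.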

[23] = target: Retinoic acid receptor RXR-alpha (Homo sapiens) (UniProt P19793); experiment: as above; conditions: HEK293T RXRa-UAS-bla, beta-lactamase ratio, antagonist mode
Sequence of Retinoic acid receptor RXR-alpha (Homo sapiens) (P19793 whole entry, looked up): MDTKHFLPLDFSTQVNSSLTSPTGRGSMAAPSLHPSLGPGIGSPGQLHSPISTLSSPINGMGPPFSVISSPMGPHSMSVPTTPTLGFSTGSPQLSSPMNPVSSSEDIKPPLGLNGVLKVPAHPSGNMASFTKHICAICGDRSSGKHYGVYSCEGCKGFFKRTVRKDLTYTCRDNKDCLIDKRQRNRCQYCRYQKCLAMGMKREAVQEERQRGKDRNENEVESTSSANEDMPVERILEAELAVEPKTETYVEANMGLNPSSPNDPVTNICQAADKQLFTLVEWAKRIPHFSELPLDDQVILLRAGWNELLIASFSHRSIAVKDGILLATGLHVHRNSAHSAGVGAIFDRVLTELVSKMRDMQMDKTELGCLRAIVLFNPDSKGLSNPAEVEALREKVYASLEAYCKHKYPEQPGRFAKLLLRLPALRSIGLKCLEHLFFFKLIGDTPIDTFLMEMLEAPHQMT
Method in brief: as §2

[24] = target: Thyroid hormone receptor beta (Homo sapiens) (UniProt P10828); experiment: qHTS assay for small molecule antagonists of thyroid hormone receptor beta signaling (AID 588547; active means well fitted inhibition curve with a large enough effect in the signal ratio, with a control signal flat, not every such curve was filed as active; the % refers to the signal ratio;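 further: cells stimulated with 0.4 nM T3 agonist during compound exposure; series mostly up to about 77 µM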); conditions: TR-UAS-bla HEK293, beta-lactamase ratio, antagonist mode, 18 h
Method in brief: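 Inhibition of T3-driven (0.4nM final) beta-lactamase reporter activity was measured over 0.59 nM to 92 uM compound after 18 h at 37 C. The cells were GripTite HEK293 TR-UAS-bla in charcoal/dextran-stripped serum, with CCF4 ratio read-out and IC50 from Hill fits.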

[25] = qHTS assay for small molecule agonists of the antioxidant response element (ARE) signaling pathway (AID 651741; active means well fitted activation curve with a large enough effect in the signal ratio; the % refers to the signal ratio; further: potency means the concentration at half of the fitted maximal effect)
Method in brief: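 Seeding 2,000 ARE-bla HepG2 cells per well preceded a 5 h incubation at 37 C/5% CO2 and a 16 h compound exposure at 37 C. Beta-lactamase reporter activity was then quantified by fluorescence after 2 h with LiveBLAzer B/G FRET substrate.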

[26] = qHTS assay for small molecule activators of the p53 signaling pathway (AID 651743; active means well fitted activation curve with a large enough effect in the signal ratio, not every such curve was filed as active; the % refers to the signal ratio; further: series mostly up to about 92 µM); conditions: HCT-116 p53RE-bla, beta-lactamase FRET ratio, 16 h; activation: stronger effect = higher value
Method in brief: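 Screen for p53 pathway agonists uses stably transfected p53RE-bla HCT-116 cells, 4,000 per well, treated 16 h at 37 C with compounds in DMSO.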

[27] = target: Peroxisome proliferator-activated receptor alpha (Homo sapiens) (UniProt Q07869); experiment: qHTS assay for small molecule agonists of the peroxisome proliferator-activated receptor alpha (PPARalpha) signaling pathway (AID 651778); conditions: PathHunter PPARalpha complementation, chemiluminescence, 6 h; stronger effect = higher value
Sequence of Peroxisome proliferator-activated receptor alpha (Homo sapiens) (Q07869 whole entry, looked up): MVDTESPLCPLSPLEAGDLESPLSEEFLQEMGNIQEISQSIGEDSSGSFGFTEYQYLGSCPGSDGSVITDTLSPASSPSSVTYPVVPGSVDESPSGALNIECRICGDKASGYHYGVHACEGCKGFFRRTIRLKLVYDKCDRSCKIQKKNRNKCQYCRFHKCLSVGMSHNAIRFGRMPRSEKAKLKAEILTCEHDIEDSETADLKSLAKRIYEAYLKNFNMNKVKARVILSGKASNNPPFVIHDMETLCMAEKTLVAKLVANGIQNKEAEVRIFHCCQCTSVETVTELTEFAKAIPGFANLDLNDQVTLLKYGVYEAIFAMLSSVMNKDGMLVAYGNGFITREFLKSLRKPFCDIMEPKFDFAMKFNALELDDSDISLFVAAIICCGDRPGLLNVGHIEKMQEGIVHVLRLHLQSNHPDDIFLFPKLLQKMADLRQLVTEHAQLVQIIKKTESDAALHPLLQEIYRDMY
Method in brief: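 Chemiluminescence from complemented enzyme reported PPARalpha activation in cells after 6 hr of compound treatment at 37 C. The detection reagent was incubated for 60 min at room temperature, and compounds were scored as agonists.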

[28] = qHTS assay for small molecule agonists of the antioxidant response element (ARE) signaling pathway measured by Nrf2-dependant transcriptional activity (AID 720636; active means well fitted curve in the direction sought with a large enough effect in the repeat runs; an effect the other way counts as inactive or inconclusive;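 further: HepG2 cells with an ARE-driven luciferase reporter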)
Method in brief: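 We exposed ARE-luc HepG2 cells, seeded in assay medium with 1% dialyzed FBS and allowed 6 hr to adhere, to test compounds overnight (16 hr, 37 C) before measuring luciferase with ONE-Glo.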

[29] = qHTS assay for small molecule agonists of the antioxidant response element (ARE) signaling pathway measured by Nrf2-dependant transcriptional activity - cell viability counter screen (AID 720653; active means well fitted curve in the direction sought with a large enough effect in the repeat runs; an effect the other way counts as inactive or inconclusive); conditions: ARE-bla HepG2 viability, CellTiter-Glo ATP luminescence, 16 h; stronger effect = lower value
Method in brief: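 Cytotoxicity counter screen: intracellular ATP quantified by CellTiter-Glo luminescence in the same ARE-bla HepG2 plates, after 16 h compound exposure and a 2 h beta-lactamase substrate step.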

[30] = qHTS assay for cell viability of HEK293 cells (AID 743288); conditions: ATP luminescence (CellTiter-Glo), 18 h; max response: stronger effect = lower value; further: nearly all actives have a fitted effect of over 50% in size
Method in brief: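 Luminescent ATP quantitation served as the viability read-out. Cells (parental HEK293, 2,000/well) received compounds after at least 5 h at 37 C and were exposed for 18 h before a 30 min room-temperature reagent step.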

[31] = qHTS assay for cell viability of the p53RE-bla HCT-116 cell line (AID 743292); further: nearly all actives have a fitted effect of over 55% in size
Method in brief: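 In this qHTS counter-screen, metabolically competent p53RE-bla HCT-116 cells were counted via their ATP content. Compounds were applied for 16 h at 37 C and luciferase-coupled luminescence was measured.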

[32] = target: Nuclear receptor subfamily 1 group I member 2 (Rattus norvegicus) (UniProt Q9R1A7); experiment: qHTS assay for small molecule activators of the rat pregnane X receptor (rPXR) signaling pathway (AID 651751; call rule not given here); conditions: rPXR reporter cells, luciferase (One-Glo), 24 h
Sequence of Nuclear receptor subfamily 1 group I member 2 (Rattus norvegicus) (Q9R1A7 whole entry, looked up): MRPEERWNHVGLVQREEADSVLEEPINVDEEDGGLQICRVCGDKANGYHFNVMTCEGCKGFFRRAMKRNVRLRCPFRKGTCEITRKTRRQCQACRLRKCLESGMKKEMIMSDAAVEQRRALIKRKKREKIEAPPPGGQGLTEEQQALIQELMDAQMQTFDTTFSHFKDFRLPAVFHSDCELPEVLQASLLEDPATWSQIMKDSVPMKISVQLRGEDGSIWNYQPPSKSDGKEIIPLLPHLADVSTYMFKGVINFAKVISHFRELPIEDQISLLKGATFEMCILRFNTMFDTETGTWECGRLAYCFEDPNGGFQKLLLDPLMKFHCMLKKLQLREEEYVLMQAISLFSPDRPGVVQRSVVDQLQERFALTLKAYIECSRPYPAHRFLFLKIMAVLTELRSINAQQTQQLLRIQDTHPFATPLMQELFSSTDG

## O=C(O)C1C2CCC(O2)C1C(=O)O (configuration not stated)
[1]
  Potency: inactive
[2]
  outcome: inactive
[3]
  Potency: inactive
[4]
  Potency: inactive
[5]
  Potency: inactive
[6]
  Potency: inactive
[7]
  Potency: inactive
[8]
  outcome: inactive
[9]
  Potency: inactive
[10]
  Potency: inactive
[11]
  Potency: inactive
[12]
  outcome: inactive
[13]
  activation: 1.38% (inactive)
[14]
  outcome: inactive
[15]
  activation: -13.9% (inactive)
[16]
  outcome: inactive
[17]
  max response: 16.5%
[18]
  Potency: inactive
[19]
  outcome: inactive
[20]
  outcome: inactive
[21]
  outcome: inactive
[22]
  max response: -24.5%
[23]
  max response: -26.2% (inactive)
[24]
  activity change % (negative = inhibition): -12% (inactive)
[25]
  Potency: 27.3 µM (active)
[26]
  activation: 4.04% (inactive)
[27]
  max response: -0.146% (inactive)
[28]
  outcome: inactive
[29]
  max response: -12.2% (inactive)
[30]
  max response: -14.9% (inactive)
[31]
  Potency: inactive
[32]
  max response: 4.79% (inactive)
